Results from the supplement of paper PMC10077471.
In all, about 1,900 compounds were measured (“excess over highest single agent (ExcessHSA) synergy score, 6x6 matrix”: median about -83, lowest 2% from about -370 on). The list comes from a sample in which the lowest values are over-represented; it also holds similar structures and randomly drawn compounds.

Each compound was assayed on NCI-H446 (assay: excess over highest single agent (ExcessHSA) synergy score, 6x6 matrix; higher = less synergy (more negative = stronger synergy)). Conditions: 72 h; CellTiter-Glo viability.

Row | Structure (SMILES) | excess over highest single agent
1 | CN(C)C[C@@H]1CCn2cc(c3ccccc32)C2=C(C(=O)NC2=O)c2cn(c3ccccc23)CCO1 + Cc1sc2c(c1C)C(c1ccc(Cl)cc1)=N[C@@H](CC(=O)OC(C)(C)C)c1nnc(C)n1-2 [NCGC00250412-19] | -125
2 | CNC(=O)c1ccc2c(C(=Nc3cccc(CN(C)C)c3)c3ccccc3)c(O)[nH]c2c1 + Cc1sc2c(c1C)C(c1ccc(Cl)cc1)=N[C@@H](CC(=O)OC(C)(C)C)c1nnc(C)n1-2 [NCGC00250412-19] | 93.9
3 | CCOC(=O)/C=C/[C@H](C[C@@H]1CCNC1=O)NC(=O)[C@@H](CC(=O)[C@@H](NC(=O)c1cc(C)on1)C(C)C)Cc1ccc(F)cc1 + Cc1sc2c(c1C)C(c1ccc(Cl)cc1)=N[C@@H](CC(=O)OC(C)(C)C)c1nnc(C)n1-2 [NCGC00250412-19] | -127
4 | O=C(NOC[C@H](O)CO)c1ccc(F)c(F)c1Nc1ccc(I)cc1F + Cc1sc2c(c1C)C(c1ccc(Cl)cc1)=N[C@@H](CC(=O)OC(C)(C)C)c1nnc(C)n1-2 [NCGC00250412-19] | -276
5 | O=C1[C@H](Cc2ccc(O)cc2)N2C(=O)CCN(C(=O)NCc3ccccc3)[C@H]2CN1Cc1cccc2ccccc12 + Cc1sc2c(c1C)C(c1ccc(Cl)cc1)=N[C@@H](CC(=O)OC(C)(C)C)c1nnc(C)n1-2 [NCGC00250412-19] | -294
6 | CNc1nc(Nc2ccc(C(=O)N3CCOCC3)cc2OC)ncc1Cl + Cc1sc2c(c1C)C(c1ccc(Cl)cc1)=N[C@@H](CC(=O)OC(C)(C)C)c1nnc(C)n1-2 [NCGC00250412-19] | 436
7 | O=C(C[C@@H]1C/C=C/CCC(=O)O[C@H](c2ccccc2)CNC1=O)NCc1ccc(Cl)cc1 + Cc1sc2c(c1C)C(c1ccc(Cl)cc1)=N[C@@H](CC(=O)OC(C)(C)C)c1nnc(C)n1-2 [NCGC00250412-19] | -98.1
8 | CC(C)C(=O)Nc1ncc(-c2cc(C(F)F)nn2-c2c(Cl)cccc2Cl)s1 + Cc1sc2c(c1C)C(c1ccc(Cl)cc1)=N[C@@H](CC(=O)OC(C)(C)C)c1nnc(C)n1-2 [NCGC00250412-19] | -105
9 | Cc1ccc(S(=O)(=O)Nc2cc(Cl)ccc2C(=O)Nc2nc(-c3ccccc3)cs2)cc1 + Cc1sc2c(c1C)C(c1ccc(Cl)cc1)=N[C@@H](CC(=O)OC(C)(C)C)c1nnc(C)n1-2 [NCGC00250412-19] | 214
10 | Cn1c2cc([S+](C)[O-])sc2c2cnn(Cc3cccc(N)c3)c(=O)c21 (configuration not stated) + Cc1sc2c(c1C)C(c1ccc(Cl)cc1)=N[C@@H](CC(=O)OC(C)(C)C)c1nnc(C)n1-2 [NCGC00250412-19] | -110
11 | c1ccc2c(Cc3c[nH]c4ccccc34)c[nH]c2c1 + Cc1sc2c(c1C)C(c1ccc(Cl)cc1)=N[C@@H](CC(=O)OC(C)(C)C)c1nnc(C)n1-2 [NCGC00250412-19] | -83.3
12 | Cn1c(=O)c(F)c(Nc2ccc(I)cc2F)c2c(=O)n(C[C@@H](O)CO)cnc21 + Cc1sc2c(c1C)C(c1ccc(Cl)cc1)=N[C@@H](CC(=O)OC(C)(C)C)c1nnc(C)n1-2 [NCGC00250412-19] | -396
13 | CC(C)(O)Cn1c(NC(=O)c2ccc(-c3cn[nH]c3)s2)nc2cc(CN3CCOCC3)ccc21 + Cc1sc2c(c1C)C(c1ccc(Cl)cc1)=N[C@@H](CC(=O)OC(C)(C)C)c1nnc(C)n1-2 [NCGC00250412-19] | -423
14 | C[C@H](NCc1ccc2c(c1)nc(NC(=O)c1ccc(-c3cn[nH]c3)s1)n2CCc1ccccc1)C(C)(C)C + Cc1sc2c(c1C)C(c1ccc(Cl)cc1)=N[C@@H](CC(=O)OC(C)(C)C)c1nnc(C)n1-2 [NCGC00250412-19] | -305
15 | COc1cc(NCc2ccc3nc(N)nc(N)c3c2C)cc(OC)c1OC + Cc1sc2c(c1C)C(c1ccc(Cl)cc1)=N[C@@H](CC(=O)OC(C)(C)C)c1nnc(C)n1-2 [NCGC00250412-19] | -213
16 | CCCS(=O)(=O)Nc1ccc(F)c(C(=O)c2c[nH]c3ncc(-c4ccc(Cl)cc4)cc23)c1F + Cc1sc2c(c1C)C(c1ccc(Cl)cc1)=N[C@@H](CC(=O)OC(C)(C)C)c1nnc(C)n1-2 [NCGC00250412-19] | -108
17 | COC(=O)c1ccc2c(C(=Nc3ccc(N(C)C(=O)CN4CCN(C)CC4)cc3)c3ccccc3)c(O)[nH]c2c1 + Cc1sc2c(c1C)C(c1ccc(Cl)cc1)=N[C@@H](CC(=O)OC(C)(C)C)c1nnc(C)n1-2 [NCGC00250412-19] | -229
18 | Oc1ccc(C2=Cc3ccc(O)cc3OC2)cc1 + Cc1sc2c(c1C)C(c1ccc(Cl)cc1)=N[C@@H](CC(=O)OC(C)(C)C)c1nnc(C)n1-2 [NCGC00250412-19] | -209
19 | C/C=C1\NC(=O)[C@H]2CSSCC/C=C/[C@H](CC(=O)N[C@H](C(C)C)C(=O)N2)OC(=O)[C@H](C(C)C)NC1=O + Cc1sc2c(c1C)C(c1ccc(Cl)cc1)=N[C@@H](CC(=O)OC(C)(C)C)c1nnc(C)n1-2 [NCGC00250412-19] | -38.7

Row | Structure (SMILES) | excess over highest single agent
20 | CCNC(=O)c1cc2c(-c3cc(OCCN4CCCC4)c(Cl)cc3Cl)nc(N)nc2s1 + Cc1sc2c(c1C)C(c1ccc(Cl)cc1)=N[C@@H](CC(=O)OC(C)(C)C)c1nnc(C)n1-2 [NCGC00250412-19] | -89.1
21 | CC(=O)NCC(=O)N1[C@@H]2CC[C@H]1c1ccc(Nc3ncc(C(F)(F)F)c(NC4CCC4)n3)cc12 + Cc1sc2c(c1C)C(c1ccc(Cl)cc1)=N[C@@H](CC(=O)OC(C)(C)C)c1nnc(C)n1-2 [NCGC00250412-19] | -534
22 | CC(O)(C#Cc1ccc2c(c1)N(c1nc(N)ncc1Cl)CC2)c1nccs1 (configuration not stated) + Cc1sc2c(c1C)C(c1ccc(Cl)cc1)=N[C@@H](CC(=O)OC(C)(C)C)c1nnc(C)n1-2 [NCGC00250412-19] | 54
23 | CN1c2ccccc2C(=O)N2CCc3c([nH]c4ccccc34)[C@@H]21 + Cc1sc2c(c1C)C(c1ccc(Cl)cc1)=N[C@@H](CC(=O)OC(C)(C)C)c1nnc(C)n1-2 [NCGC00250412-19] | -226
24 | CC(NCc1ccc2c(c1)nc(NC(=O)c1ccc(-c3cn[nH]c3)s1)n2CC(C)(C)O)C(C)(C)C (configuration not stated) + Cc1sc2c(c1C)C(c1ccc(Cl)cc1)=N[C@@H](CC(=O)OC(C)(C)C)c1nnc(C)n1-2 [NCGC00250412-19] | -312
25 | CCCS(=O)(=O)Nc1ccc(F)c(C(=O)c2c[nH]c3ncc(Cl)cc23)c1F + Cc1sc2c(c1C)C(c1ccc(Cl)cc1)=N[C@@H](CC(=O)OC(C)(C)C)c1nnc(C)n1-2 [NCGC00250412-19] | -97.1
26 | COc1ccc(-c2ccc3ncc4c(c3c2)n(-c2ccc(N3CCNCC3)c(C(F)(F)F)c2)c(=O)n4C)cn1 + Cc1sc2c(c1C)C(c1ccc(Cl)cc1)=N[C@@H](CC(=O)OC(C)(C)C)c1nnc(C)n1-2 [NCGC00250412-19] | -20.2
27 | CS(=O)(=O)c1cccc(CNc2nc(Nc3ccc4c(c3)CCC(=O)N4)ncc2C(F)(F)F)c1 + Cc1sc2c(c1C)C(c1ccc(Cl)cc1)=N[C@@H](CC(=O)OC(C)(C)C)c1nnc(C)n1-2 [NCGC00250412-19] | 58.6
28 | OCc1ccc(-c2ccc(-c3ccc(CO)s3)o2)s1 + Cc1sc2c(c1C)C(c1ccc(Cl)cc1)=N[C@@H](CC(=O)OC(C)(C)C)c1nnc(C)n1-2 [NCGC00250412-19] | 33.9
29 | COc1cc(C(C)C)c(Oc2cnc(NC(CO)CO)nc2N)cc1I + Cc1sc2c(c1C)C(c1ccc(Cl)cc1)=N[C@@H](CC(=O)OC(C)(C)C)c1nnc(C)n1-2 [NCGC00250412-19] | -119
30 | Cn1c(=O)c2c(ncn2CC(O)CO)n(C)c1=O (configuration not stated) + Cc1sc2c(c1C)C(c1ccc(Cl)cc1)=N[C@@H](CC(=O)OC(C)(C)C)c1nnc(C)n1-2 [NCGC00250412-19] | -73.2
31 | O=C1NC(=O)/C(=C/c2cccc(C(F)(F)F)c2)S1 + Cc1sc2c(c1C)C(c1ccc(Cl)cc1)=N[C@@H](CC(=O)OC(C)(C)C)c1nnc(C)n1-2 [NCGC00250412-19] | 75.6
32 | CCS(=O)(=O)Nc1ccc2[nH]c(O)c(C(=Nc3ccc(CN4CCCCC4)cc3)c3ccccc3)c2c1 + Cc1sc2c(c1C)C(c1ccc(Cl)cc1)=N[C@@H](CC(=O)OC(C)(C)C)c1nnc(C)n1-2 [NCGC00250412-19] | -393
33 | CN(c1ncccc1CNc1nc(Nc2ccc3c(c2)CC(=O)N3)ncc1C(F)(F)F)S(C)(=O)=O + Cc1sc2c(c1C)C(c1ccc(Cl)cc1)=N[C@@H](CC(=O)OC(C)(C)C)c1nnc(C)n1-2 [NCGC00250412-19] | -151
34 | C=C1C(=O)[C@]23[C@H](O)[C@H]1CC[C@H]2[C@@]12CO[C@]3(O)[C@@H](O)[C@@H]1C(C)(C)CC[C@@H]2O + Cc1sc2c(c1C)C(c1ccc(Cl)cc1)=N[C@@H](CC(=O)OC(C)(C)C)c1nnc(C)n1-2 [NCGC00250412-19] | -378
35 | COc1ccc(-c2nc(N3CCOCC3)c3sc(CN(C)c4ncc(C(=O)NO)cn4)cc3n2)cn1 + Cc1sc2c(c1C)C(c1ccc(Cl)cc1)=N[C@@H](CC(=O)OC(C)(C)C)c1nnc(C)n1-2 [NCGC00250412-19] | -105
36 | O=C(C=Cc1ccc(C=CC(=O)Nc2ccc(C3=NCCN3)cc2)cc1)Nc1ccc(C2=NCCN2)cc1 + Cc1sc2c(c1C)C(c1ccc(Cl)cc1)=N[C@@H](CC(=O)OC(C)(C)C)c1nnc(C)n1-2 [NCGC00250412-19] | -46.7
37 | CCCCOc1c(C(=O)c2c(F)cc(C)cc2F)c[nH]c2nncc1-2 + Cc1sc2c(c1C)C(c1ccc(Cl)cc1)=N[C@@H](CC(=O)OC(C)(C)C)c1nnc(C)n1-2 [NCGC00250412-19] | -375
